# Measured values from the supplement of paper PMC3334620.
# In all, about 33,000 sequences were measured (“E-score (-0.5 to 0.5)”: median about -0.0034, highest 2% from about 0.25 on). This is one part of a sample in which the highest values are shown more often than they occur.
# Biological target: T1, Yap3 (UniProt P38749)
# T1 sequence: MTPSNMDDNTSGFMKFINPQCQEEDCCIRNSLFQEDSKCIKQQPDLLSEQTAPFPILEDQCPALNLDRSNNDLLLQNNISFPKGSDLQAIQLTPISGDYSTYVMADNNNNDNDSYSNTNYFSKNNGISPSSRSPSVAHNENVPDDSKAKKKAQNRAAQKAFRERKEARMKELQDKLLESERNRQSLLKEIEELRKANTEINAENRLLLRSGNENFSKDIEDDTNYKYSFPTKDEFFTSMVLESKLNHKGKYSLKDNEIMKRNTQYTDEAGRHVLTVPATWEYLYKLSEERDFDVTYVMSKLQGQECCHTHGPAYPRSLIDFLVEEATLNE
# Experiment: PBM E-score (8-mer binding enrichment) (E-score (-0.5 to 0.5)); higher = stronger / more preferred TF binding
# Conditions: protein concentration: 100 nM; construct: GST-full length
# Summary of the method: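 Yeast transcription factors, full-length or as DNA-binding domains, were expressed with a GST tag using PURExpress in vitro transcription/translation. At about 100-200 nM they were applied to universal all-10-mer Agilent arrays, double-stranded by primer extension on fresh or once-stripped slides. Fluorescent anti-GST detected bound protein, and masliner normalised the scans. E-scores for ungapped eight-base words, pooled with reverse complements, came from the Universal PBM Analysis Suite.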
row,Sequence,PBM E-score
1,ATGGTGGA,-0.062
2,AAAAAACG,0.315
3,CGACAACG,0.0404
4,AATAATGG,0.329
5,ACGGCAAG,0.1
6,CCATAATA,0.214
7,GCAATTAC,0.102
8,ATTACACG,0.0795
9,AATAGTAC,0.0612
10,GTAGAGAA,0.0971
11,ATTATAAA,0.231
12,ATTATATC,0.16
13,ACAGCCAT,-0.0294
14,GTGTAGTA,0.0243
15,TAAAACAA,0.0703
16,CACATACA,-0.0173
17,CCTATTAC,0.176
18,GCAATTTA,0.139
19,ACATTTCG,0.0557
20,CGTACCAA,0.21
21,CGGACTAG,-0.101
22,AATGGAAG,0.105
23,CCAAAATA,0.211
24,GAAAATCA,0.132
25,CAGAAACC,0.0742

row,Sequence,PBM E-score
1,AATAGATA,0.267
2,AGGATTAC,0.125
3,CTCGCTGC,-0.0528
4,GAATTTCC,0.277
5,CACGCGAA,-0.0244
6,CGGTATAA,0.18
7,TGATTAAA,0.113
8,ATAATTTC,0.17
9,CTTACGAC,0.0511
10,GAAAATCC,0.0305
11,GCAACATA,0.0566
12,GCGGCTCA,0.0715
13,GATGACAA,0.264
14,CTGAGTAA,0.246
15,TACAGTAA,0.183
16,ATATTGAC,0.069
17,ACAGACCG,-0.0661
18,GATATTAC,0.371
19,GGAACAAA,0.311
20,ACCCGCAG,-0.0808
21,ATGGTAAT,0.128
22,ATTGTTAA,0.17
23,AACGCGCC,-0.0619
24,ACACTAAA,0.261
25,AAATGATA,0.275

row,Sequence,PBM E-score
1,AATTTCTG,0.089
2,AATGATAA,0.177
3,CCATTGTC,0.0818
4,TAGCAAGA,0.0496
5,AAAATGAT,0.265
6,ATGCGCAC,0.0993
7,ATTATTAG,0.259
8,CGCTACTA,0.264
9,ATATGATA,0.264
10,ACGCGTTA,0.0763
11,AACGGATT,0.233
12,GTATATAC,0.0969
13,ATAGGTTA,0.0929
14,ATCATAAG,0.247
15,CAATGCTG,-0.114
16,ATAATATC,0.194
17,CTTACGTA,0.349
18,CAATATGG,-0.00272
19,AAAGTGCT,0.0686
20,ACAATTAG,-0.0417
21,CCGCATGC,-0.00346
22,CTTTACTA,0.22
23,AATTAATA,0.353
24,ACACCACA,0.0359
25,ACGCTATC,0.109

row,Sequence,PBM E-score
1,AATAAAAC,0.315
2,GATTGGTA,0.305
3,GAGACGGC,-0.138
4,CTTTGATA,0.189
5,ACCTAAAC,0.122
6,CAGAACTG,0.157
7,ATATTTTG,0.157
8,AACAAAGT,0.221
9,CGTCCAAC,0.0756
10,TACTGAAA,0.273
11,ACGTGCTC,-0.0391
12,CTTTTGTC,0.0462
13,CGCAATAG,0.105
14,ATAACACG,0.137
15,ATTTTTTA,0.255
16,GATAAAAC,0.219
17,CTATTAAC,0.188
18,CAATAGAC,0.111
19,ATTACGTG,0.397
20,GTTTAGTA,0.275
21,GGACTGTA,-0.0642
22,AATAACAT,0.164
23,ATATTAAA,0.378
24,CCTAATCC,0.0254
25,ATAACCTG,-0.0425

row,Sequence,PBM E-score
1,CGCTGGTC,-0.307
2,CATAAAGG,0.00277
3,ACCAATAT,0.254
4,CCCTGTCC,-0.276
5,CCTAAGCG,-0.033
6,CGAGCCAC,-0.228
7,ACTCTACC,0.0336
8,GCGGTAGA,0.00783
9,CTTATTAA,0.339
10,GACATTCC,-0.186
11,CTACGCGC,-0.0286
12,ACTATATC,0.227
13,ATGTAACA,0.256
14,CATGACCC,-0.0127
15,GGGAAAAC,0.0844
16,AATCATGG,0.127
17,CCATAATC,0.144
18,ATCAGGCA,-0.0855
19,GCAGATAA,-0.0214
20,TTCTAAAA,0.0712
21,ATGTGCAA,0.059
22,GGCTACAC,-0.166
23,AGTCGACC,-0.0691
24,CATATTTA,0.185
25,CTATAAAA,0.0227

row,Sequence,PBM E-score
1,CACGGATG,-0.164
2,GGACGTCA,-0.0403
3,ATAATATG,0.307
4,AACGGAAG,0.2
5,GAATAACA,0.308
6,CCAAAGAA,0.124
7,GACATGTA,0.162
8,GAGCGACA,0.0223
9,TACCCAAA,0.0436
10,CTTGGTGC,-0.023
11,CTAATCAC,0.271
12,ATTAATAG,0.228
13,TAGTCTCA,-0.034
14,AGAGCTCC,-0.275
15,TAATAATA,0.373
16,ATAAATTA,0.365
17,GTGATTTA,0.261
18,GTTGTTCA,-0.0828
19,CAAAAATC,0.051
20,ATTACCGG,-0.0144
21,AGTTTTCC,0.0722
22,ACCATGCG,0.0314
23,ACTAATAA,0.303
24,GAACTGTA,0.208
25,AAAATGGG,-0.0559

row,Sequence,PBM E-score
1,AGCTCAGG,-0.0122
2,CTTACTCA,0.164
3,ACATAAGA,0.185
4,AAGTACTT,-0.202
5,GGAGATAA,0.107
6,CTTATTAC,0.251
7,ACTATTAA,0.123
8,GGTTACGA,0.06
9,AATGAGAT,0.266
10,ATAAATAA,0.307
11,ACGCGTTG,-0.027
12,GACGCTGC,-0.0366
13,ATGGGAGG,-0.0823
14,ACCGCTGG,-0.16
15,TGAGACAA,0.0572
16,CTAAAGAA,0.0205
17,GAATATTC,0.194
18,ACCAAGAC,0.175
19,CAATACTA,0.0409
20,CCCCGTCG,-0.309
21,AGATAGCA,0.0137
22,GTTTGTCA,0.133
23,GATTAAGA,0.193
24,CCGGAAAA,0.106
25,AAAATATC,0.257

row,Sequence,PBM E-score
1,AGCTTGCG,-0.219
2,ACGCGCGC,0.181
3,GTGCGAGA,0.0126
4,CGGCGATC,-0.086
5,GTCGACCA,-0.0665
6,CACTATAA,-0.00697
7,ACTATTTC,0.224
8,AACATAAA,0.156
9,AAGAAGGG,-0.0033
10,TCAGTAGA,0.0364
11,AATTATTG,0.195
12,AAATGATT,0.19
13,ATCCCATA,-0.106
14,CCCACCAA,0.0694
15,AGTATATG,0.157
16,AGCAAACT,0.158
17,AACATAAC,0.269
18,CATACTGA,0.136
19,AATAAAGT,0.262
20,CGATGGCC,-0.0485
21,ATATCAGG,-0.0437
22,ACAATACG,0.0668
23,AAGAGTAA,0.0872
24,GACAAAAA,0.315
25,TTGGCCAA,-0.0814

row,Sequence,PBM E-score
1,CGATATCC,0.146
2,TAAAGTGA,0.263
3,CGGCTCTA,-0.067
4,ATAGCGTG,-0.00896
5,AATCAGAA,0.0468
6,CGTAGCTA,-0.05
7,TACAAATA,0.299
8,CTATTATA,0.145
9,AATTTAAA,0.171
10,AATTCGCT,0.289
11,GAATATCA,0.159
12,AAGAACAA,0.267
13,AATGCGCG,0.178
14,CTAGTATC,0.0604
15,ACTTATAT,0.29
16,ATTGTATA,0.298
17,GAAAAATA,0.114
18,GAAAACGA,0.00196
19,GCACTAAA,0.179
20,TAATACTA,0.367
